Laboratory results published in PubChem BioAssay.
Activity calls are given as the source filed them. Unless noted, how the calls were made is not given here.

Tests used:
[1] = system: XIP peptide (Xip251-270) binding; assay: XIP fragment 251-270 binding compounds – biochemical, small-molecule microarray, fluorescence 635/667 nm, 0.1 µg/mL protein, primary screen (AID 1182); conditions: fluorescent protein binding, 635 nm, higher = more signal, called active from +8 up or from −8 down
XIP peptide (Xip251-270) = assay: compounds binding XIP fragment 251-270 – biochemical, small-molecule microarray, fluorescence 635/667 nm, 0.5 µg/mL protein, primary screen (AID 1183); conditions: fluorescence 635 nm, higher = more signal
[2] = blood-stage malaria parasite viability loss – strain 3D7, DAPI fluorescence, 100 nL, primary screen (AID 1184);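 further: parasites grown inside human red blood cells in medium with human serum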; conditions: P. falciparum 3D7 growth, 3 d, higher = more signal
[3] = biological target: Homeobox protein Hox-A13 (Mus musculus) (UniProt Q62424); assay: disruptors of Hoxa13 oligonucleotide interaction – biochemical, fluorescence polarization, labeled oligonucleotide, primary screen (AID 1185); conditions: Hoxa13:DNA binding, 15 min, higher = more signal, called active from +8 up or from −8 down
[4] = blockers of DNA damage checkpoint Chk1 activation – imaging, HeLa, hydroxyurea, phospho-Chk1 antibody, percent positive cells, primary screen (AID 1186); conditions: hydroxyurea-induced phospho-Chk1 immunofluorescence imaging, higher = more signal
[5] = blockers of DNA damage checkpoint Chk1 activation – imaging, HeLa, hydroxyurea, phospho-Chk1 nuclear intensity, primary screen (AID 1187); conditions: hydroxyurea-induced phospho-Chk1 immunofluorescence imaging, higher = more signal

Sequence of Homeobox protein Hox-A13 (Mus musculus) (Q62424 whole entry, looked up): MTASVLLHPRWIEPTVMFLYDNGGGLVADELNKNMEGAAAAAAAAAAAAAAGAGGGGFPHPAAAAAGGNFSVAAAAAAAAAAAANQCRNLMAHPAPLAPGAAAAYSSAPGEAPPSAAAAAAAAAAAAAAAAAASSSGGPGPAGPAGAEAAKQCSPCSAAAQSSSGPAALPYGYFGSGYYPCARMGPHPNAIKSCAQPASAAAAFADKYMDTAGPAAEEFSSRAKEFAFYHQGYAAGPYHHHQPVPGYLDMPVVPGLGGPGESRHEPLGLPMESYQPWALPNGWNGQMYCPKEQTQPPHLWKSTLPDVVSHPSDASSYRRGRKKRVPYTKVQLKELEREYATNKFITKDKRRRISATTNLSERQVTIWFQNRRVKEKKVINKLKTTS

| Structure (SMILES) | composite z-score [1] | composite z-score (XIP peptide (Xip251-270)) | z-score [2] | z-score [3] | z-score [4] | z-score [5] |
| --- | --- | --- | --- | --- | --- | --- |
| CCOC(=O)C[C@H]1[C@H](OC(=O)c2cc3ccccc3oc2=O)[C@@H](NC(=O)c2ccc3ccccc3c2)c2cc(OCCCO)ccc2N1C(=O)c1ccc2ccccc2n1 | 0.227 (inactive) | -0.333 | -1.6 | -1.06 (inactive) | -0.0364 (inactive) | 0.034 (inactive) |
| CCCC=C(CCC)[C@@H](NS(=O)(=O)c1cccc(C(F)(F)F)c1)c1ccc(C(=O)OC)cc1 | 0.0637 (inactive) | 0.377 | 0.551 | -1.64 (inactive) | 0.0948 (inactive) | -0.275 (inactive) |
| CCOC(=O)C1=CCC(c2cccc3ccccc23)N(S(=O)(=O)c2ccc(C)cc2)C1 (stereo unspecified) | 0.225 (inactive) | 0.449 | -1.77 | -1.57 (inactive) | 0.18 (inactive) | -0.129 (inactive) |
| C#C[C@H](O[Si](C#Cc1ccccc1)(C(C)C)C(C)C)c1ccccc1 | 0.114 (inactive) | 0.311 | -1.16 | -1.52 (inactive) | 0.116 (inactive) | 0.201 (inactive) |
| COCCOC(=O)N1C(=O)[C@@]2(c3cc(C#CCCO)ccc31)[C@H](c1ccc(O)cc1)N1[C@H](c3ccccc3)[C@H](c3ccccc3)OC(=O)[C@H]1[C@@H]2C(=O)Nc1nc2ccccc2s1 | 0.449 (inactive) | 0.635 | -1.04 | -1.98 (inactive) | -0.534 (inactive) | -0.733 (inactive) |
| CO[C@H]1O[C@H](CO)[C@@H](OC(=O)CCc2ccccc2)[C@@H]2OC(=O)[C@H](Cc3cccc(Br)c3)C/C=C/C[C@@H](Cc3cccc(Br)c3)C(=O)O[C@@H]12 | 0.0304 (inactive) | -0.107 | -1.84 | -2.42 (inactive) | -0.962 (inactive) | -1.1 (inactive) |
| CC1=C([C@H](O)CCc2ccccc2)[C@H](CO)[C@@H]2C(=O)N(Cc3ccccc3)C(=O)[C@@H]2C1 | -0.241 (inactive) | -0.0644 | -0.793 | -4.92 (inactive) | -0.698 (inactive) | -0.835 (inactive) |
| COCCOC(=O)N1C(=O)[C@@]2(c3cc(C#CCCO)ccc31)[C@H](c1ccc(OCCO)cc1)N1[C@H](c3ccccc3)[C@H](c3ccccc3)OC(=O)[C@H]1[C@@H]2C(=O)NC[C@H](O)c1ccccc1 | 0.405 (inactive) | 0.765 | -2.1 | -1.24 (inactive) | -0.234 (inactive) | -0.341 (inactive) |
| O=C(NCc1ccccc1)c1ccc(Br)cc1[N+](=O)[O-] | 0.103 (inactive) | 0.0871 | 2.11 | 0.513 (inactive) | 0.225 (inactive) | 0.119 (inactive) |
| O=C1O[C@H](c2ccccc2)[C@H](c2ccccc2)N2[C@H]1[C@@H](C(=O)NC[C@H](O)c1ccccc1)[C@]1(C(=O)Nc3ccc(C#CC4=CCCCC4)cc31)[C@H]2c1ccc(OCCO)cc1 | 1.21 (inactive) | 0.658 | -0.435 | 3.43 (inactive) | -0.22 (inactive) | -0.301 (inactive) |
| COCCCNC(=O)[C@@]1(c2ccc([N+](=O)[O-])cc2)CC(=O)N(C2CCCCC2)[C@@H]1c1ccc(CO)cc1 | 0.516 (inactive) | -0.0219 | -0.214 | -2.99 (inactive) | 0.029 (inactive) | -0.269 (inactive) |
